The cell viability is a read-out of living cells in per cent, often relative to untreated cells.

Counter-ions that a name gives are not always drawn.

Data on 25 compounds can be found in the supplement of paper PMC10981050.

The subject of this assay is MARIMO. Description: cell viability relative to vehicle control; higher = less cytotoxic. The conditions noted are these: 10 µM; SRSF2 genotype: SRSF2 P95H/wt. Put shortly:
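Mutant clones made by CRISPR editing and their isogenic wild-type counterparts, from four leukaemia lines, were exposed to a single 10 µM dose of each library compound for 48 h. The supernatant was then removed and CellTiter-Glo luminescence was read. Viability was reported as percent of the on-plate vehicle control.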
For `C#Cc1cccc(Nc2ncnc3cc(OCCOC)c(OCCO)cc23)c1` [OSI-420 (Desmethyl Erlotinib)], the cell viability is 53.9%.
In the case of `O=C(O)Cc1ccccc1Nc1c(Cl)cccc1Cl` [Diclofenac Sodium] it was 103%; in that of `CC[C@H](C)C(=O)O[C@H]1C[C@@H](C)C=C2C=C[C@H](C)[C@H](CC[C@@H]3C[C@@H](O)CC(=O)O3)[C@H]21` [Lovastatin (Mevacor)], 74%.
The same measure for `Clc1ccc2c(c1)CCc1cccnc1C2=C1CCNCC1` [Desloratadine]: 80.7%; for `CNCCCC12CCC(c3ccccc31)c1ccccc12` [Maprotiline hydrochloride]: 65.2%; for `NC(=O)OCC(COC(N)=O)c1ccccc1` [Felbamate]: 81.9%.
With `CCN(CC)CCOCCOC(=O)C1(c2ccccc2)CCCC1` [Pentoxyverine Citrate], the cell viability turned out to be 92.9%.
Turning to `Cn1cc(C2=C(c3ccc(Cl)cc3Cl)C(=O)NC2=O)c2ccccc21`, the cell viability was found to be 94.7%.
The same measure for `Clc1ccc(C(Cn2ccnc2)OCc2ccc(Sc3ccccc3)cc2)c(Cl)c1` (stereo not given) [Fenticonazole nitrate]: 62.4%; for `CC1(C)CCC(CN2CCN(c3ccc(C(=O)NS(=O)(=O)c4ccc(NCC5CCOCC5)c([N+](=O)[O-])c4)c(Oc4cnc5[nH]ccc5c4)c3)CC2)=C(c2ccc(Cl)cc2)C1` [Venetoclax (ABT-199, GDC-0199)]: 0.58%; for `C[N+]1(C)CCCC1C(=O)[O-]` (stereo not given) [Stachydrine]: 97.3%.
In the case of `CC1(C)[C@@H](O[C@H]2O[C@H](C(=O)O)[C@@H](O)[C@H](O)[C@H]2O[C@@H]2O[C@H](C(=O)O)[C@@H](O)[C@H](O)[C@H]2O)CC[C@]2(C)[C@H]3C(=O)C=C4[C@@H]5C[C@@](C)(C(=O)O)CC[C@]5(C)CC[C@@]4(C)[C@]3(C)CC[C@@H]12` [Dipotassium glycyrrhizinate], the cell viability was 103%.
In the case of `C[C@H](NC(=O)CCc1nc2ccccc2c(=O)[nH]1)c1ccccc1` it was 106%; in that of `N#CC(=Cc1cn(-c2ccccc2)c2ccccc12)C(=O)O`, 86.3%.
The same measure for `COc1cc2nc(N3CCN(C(=O)C4CCCO4)CC3)nc(N)c2cc1OC` (stereo not given) [Terazosin HCl]: 99.5%.
As to `C[C@@H]1CC(=O)NN=C1c1ccc(NN=C(C#N)C#N)cc1` [Levosimendan], the cell viability is 68.9%.
The same measure for `Cn1c(-c2ccccc2C(F)(F)F)nnc1C12CCC(c3noc(C4CC(F)(F)C4)n3)(CC1)CC2`: 88%; for `CCCCCCCCCCCCCCCC(=O)OCC(O)C1OC(=O)C(O)=C1O` [L-Ascorbyl 6-palmitate]: 107%; for `OC[C@H]1O[C@@H](Oc2ccc(O)cc2)[C@H](O)[C@@H](O)[C@@H]1O` [Arbutin (Uva, p-Arbutin)]: 96.6%.
The same measure for `CC[C@H](C)C(=O)O[C@H]1C[C@H](O)C=C2C=C[C@H](C)[C@H](CC[C@@H](O)C[C@@H](O)CC(=O)O)[C@H]21` [Pravastatin sodium]: 95.2%.
In the case of `C[C@H]1CNC(=O)c2cnn3ccc(nc23)N[C@H](C)c2cc(F)ccc2O1` it was 48.6%; in that of `COc1cc2c(cc1OC(C)C)[C@H](c1ccc(Cl)cc1)N(c1ccc(N(C)C[C@H]3CC[C@H](N4CCN(C)C(=O)C4)CC3)cc1)C(=O)C2`, 67.8%; in that of `CSCC[C@H](NC(=O)[C@H](CC(C)C)NC(=O)[C@H](Cc1c[nH]c2ccccc12)NC(=O)[C@H](CCC(N)=O)NC(=O)[C@@H](NC(=O)[C@H](Cc1ccccc1)NC(=O)[C@H](CC(=O)O)NC(=O)[C@H](CCC(N)=O)NC(=O)[C@H](C)NC(=O)[C@H](CCCNC(=N)N)NC(=O)[C@H](CCCNC(=N)N)NC(=O)[C@H](CO)NC(=O)[C@H](CC(=O)O)NC(=O)[C@H](CC(C)C)NC(=O)[C@H](Cc1ccc(O)cc1)NC(=O)[C@H](CCCCN)NC(=O)[C@H](CO)NC(=O)[C@H](Cc1ccc(O)cc1)NC(=O)[C@H](CC(=O)O)NC(=O)[C@H](CO)NC(=O)[C@@H](NC(=O)[C@H](Cc1ccccc1)NC(=O)[C@@H](NC(=O)CNC(=O)[C@H](CCC(N)=O)NC(=O)[C@H](CO)NC(=O)[C@@H](N)Cc1cnc[nH]1)[C@@H](C)O)[C@@H](C)O)C(C)C)C(=O)N[C@@H](CC(N)=O)C(=O)N[C@H](C(=O)O)[C@@H](C)O` [Glucagon HCl], 107%.
For `CC(=O)O[C@]1(C)CC[C@@]23C[C@H]1C(C)(C)[C@@H]2CC[C@H]3C` [Cedryl acetate], the cell viability was found to be 103%.
As to `OC(CN1CCN(c2cccc(Cl)c2)CC1)C(c1ccccc1)c1ccccc1` (stereo not given), the cell viability turned out to be 84.2%.
